# In PubChem BioAssay (Tox21):
# Records with an inconclusive call do not appear. Active and inactive are the calls of the source. Calls follow the shape of the dose curve; as a rule, active = well fitted activation curve with a large enough effect in the repeat runs; inconclusive = weak or mixed curves; inactive = flat fitted curve, though single readings scatter.
# Assay: A CellTox Green Cytotoxicity Assay to monitor cytotoxicity in HepG2 cells - 8 hour (AID 1224890); also: nearly all actives have a fitted effect of over 45% in size
# Conditions: CellTox Green fluorescence; series mostly up to 76.8 µM; cytotoxicity increase: at the top concentration
# From the text: National Center for Advancing Translational Sciences [NCATS]
# NIH Chemical Genomics Center [NCGC]
# U.S. Environmental Protection Agency [EPA]
# National Institutes of Environmental Health Sciences [NIEHS]
# National Toxicology Program [NTP]
# Cell-based models are critical for drug discovery. Determining the natural cytotoxic effects resulting from test compounds is an essential research activity. A CellTox Green Cytotoxicity Assay to monitor cytotoxicity in real time of continues cell culture during 40 hours of the compound treatment was used to screen Tox21 10K library compounds in HepG2 cells. CellTox Green Cytotoxicity Assay is a nonlytic, homogeneous, biofluorescent method to measure cytotoxicity in cell culture after experimental manipulation. The assay system uses a proprietary asymmetric cyanine dye that is excluded from viable cells but preferentially stains the dead cell's DNA. […] Viable cells produce no appreciable increases in fluorescence. Therefore, the fluorescence signal produced by the binding interaction with dead cell DNA is proportional to cytotoxicity.
# The mixture of HepG2 cell suspension and reagents were dispensed at 600cells/6 ul/well in 1536-well tissue culture treated black solid bottom plates using a Multidrop dispenser. After the assay plates were incubated at a 37 C/5% CO2 incubator for 5 hours, 23 nL of compounds dissolved in DMSO, positive and negative controls was transferred to the assay plate by a pintool work station. The plates were incubated at 37 C for 40 hours. The fluorescence intensity were measured at 0h, 8h, 16h, 24h, 32h and 40h time points using ViewLux plate reader during compound treatment.
# % is scaled to controls: 0 for no effect and ±100 for the full control effect.
SMILES,outcome,cytotoxicity increase
OC1C(O)C(O)C(O)C(O)C1O (stereo not given),inactive,–
CC(CCO)CC(C)(C)C (stereo not given),inactive,–
COC(=O)CCCC(=O)OC,inactive,–
CCNc1ccccc1,inactive,–
CC(=O)OCCOC(C)=O,inactive,–
O=S(=O)(O)c1ccccc1,inactive,–
OCc1ccccc1,inactive,–
CC(=O)CCC=C(C)C,–,-10.8% (inactive)
CC(C)(C)c1cc(Cc2cc(C(C)(C)C)c(O)c(C(C)(C)C)c2)cc(C(C)(C)C)c1O,inactive,–
N#Cc1ccccc1,inactive,–
COC(=O)c1cccnc1,inactive,–
CCOC(=O)c1ccc(N)cc1,inactive,–
NC(=S)NNC(N)=S,inactive,–
Clc1ccccn1,inactive,–
C=C(C)C(=O)OCC(C)C,inactive,–
O=C(OCC1CCC2OC2C1)C1CCC2OC2C1 (stereo not given),inactive,–
CC1(C)CC(N)CC(C)(CN)C1 (stereo not given),inactive,–
CC(=O)OC1CC(C)OC(C)O1 (stereo not given),inactive,–
O=C(O)/C=C/C(=O)O,inactive,–
CN(C)c1ccc(O)c2c1C[C@H]1C[C@H]3[C@H](N(C)C)C(=O)C(C(N)=O)=C(O)[C@@]3(O)C(=O)C1=C2O,inactive,–

SMILES,outcome,cytotoxicity increase
CC(C)CC(C)O (stereo not given),inactive,–
CNC(=S)N(C)C,inactive,–
CCCCCCO,inactive,–
COc1ccc(CCC(C)=O)cc1,inactive,–
CC(=O)OCc1ccco1,inactive,–
COc1cc(OC)c(C(=O)CCCN2CCCC2)c(OC)c1,inactive,–
COc1ccc([N+](=O)[O-])cc1N,inactive,–
CC1(C)OC[C@@H]2O[C@@]3(C(=O)O)OC(C)(C)O[C@H]3[C@@H]2O1,inactive,–
CC(C)=CCl,inactive,–
CC(=O)c1ccc(O)cc1,inactive,–
c1ccc(Oc2ccccc2)cc1,inactive,–
CCCCCCCC=O,inactive,–
CCCOC(=O)c1ccccc1,inactive,–
O=C(O)c1cc2ccccc2cc1O,inactive,–
O=[N+]([O-])c1ccc2nc[nH]c2c1,inactive,–
CC(O)CC(C)(C)O (stereo not given),inactive,–
COc1ccc(C)cc1N,inactive,–
CCOCCOCCOCCO,inactive,–
c1ccc2c(c1)Cc1ccccc1-2,inactive,–
COc1ccccc1OCC(O)CO (stereo not given),inactive,–
